These results are taken from PubChem BioAssay AID651660 (Broad Institute, 2012).

Each structure is given as a SMILES string. The campaign covered roughly 1,900 compounds. About 15 (0.8%) were called active. The entries come from a sample that favours actives as a whole. Unmarked numbers belong to inactive results.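 The calls were made as follows: active = every replicate shows at least 50% inhibition; inconclusive = mean inhibition at least 50% but some replicate below; inactive = the rest.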

In the assay the target is DNA repair protein RAD52 homolog (Homo sapiens) (UniProt P43351). The assay is described as follows: inhibition of RAD52-mediated strand annealing – biochemical, FRET, single point, primary screen (AID 651660).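 Also: 0% = median of neutral control wells and 100% = median of positive control wells.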 Conditions: Recombinant RAD52 ssDNA annealing, FRET fluorescence, 30 min; at 18.7 µM; hits give high values.
Sequence of DNA repair protein RAD52 homolog (Homo sapiens) (P43351 whole entry, looked up): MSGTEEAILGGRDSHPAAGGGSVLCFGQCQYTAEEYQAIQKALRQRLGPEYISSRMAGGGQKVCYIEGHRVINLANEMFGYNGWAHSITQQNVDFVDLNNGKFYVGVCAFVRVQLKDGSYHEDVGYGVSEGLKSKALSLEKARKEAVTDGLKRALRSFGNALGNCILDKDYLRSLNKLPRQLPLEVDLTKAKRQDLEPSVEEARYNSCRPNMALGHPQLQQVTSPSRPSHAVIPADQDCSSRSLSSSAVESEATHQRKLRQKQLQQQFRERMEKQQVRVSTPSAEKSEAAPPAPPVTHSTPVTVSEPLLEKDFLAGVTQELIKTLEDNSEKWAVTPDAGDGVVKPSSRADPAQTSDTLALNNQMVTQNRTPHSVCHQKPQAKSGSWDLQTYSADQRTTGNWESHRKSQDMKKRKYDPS
Consider `COc1cc2c3cc1Oc1cc(ccc1O)C[C@@H]1c4c(cc(OC)c(O)c4Oc4ccc(cc4)C[C@H]3N(C)CC2)CCN1C`, for which the inhibition is 77.6% (active).
The result for `c1cnc2c(c1)ccc1ncccc12` reads -3.46%; that for `CN1C(=O)N(C)C(=O)C2(Cc3ccccc3N3CCOCC32)C1=O` (stereo not given), -0.534%.
As to `CC(C)(C)C(O)C(Oc1ccc(Cl)cc1)n1cncn1` (stereo not given), the inhibition was -119%.
The result for `C[N+]1(C)CCOC(O)(c2ccc(-c3ccc(C4(O)C[N+](C)(C)CCO4)cc3)cc2)C1` (stereo not given) reads 61.8% (active); that for `C=C1[C@@H](C)[C@H]2[C@H](Cc3ccccc3)NC(=O)[C@]23OC(=O)/C=C/[C@H](O)CCC[C@@H](C)C/C=C/[C@H]3[C@@H]1O`, -0.777%.
The result for `CCNC(=S)N(C)CCc1cc2c(c(OC)c1C=C1C(=O)N(C)C(=O)N(C)C1=O)OCO2` reads -15%.
To `CCC1(c2ccccc2)C(=O)N(COC)C(=O)N(COC)C1=O` belongs -5.47%.
As to `NCCc1c[nH]c2ccc(F)cc12`, the inhibition was 0.119%.
The result for `O=C1NCCN2CCCC12` (stereo not given) reads -1.15%.
